# Tests used:
# Assay in all cases: DAPPL (digital affinity profiling via proximity ligation, sequencing); 10 mM Tris-HCl pH 7.5, 50 mM NaCl, 1 mM DTT, 4% glycerol, room temperature, 30 min; GST-TFs on glutathione beads, 16-mer random dsDNA library, 0.1% formaldehyde crosslink after washing; high values mean tight binding
# [1] = target: T1, FLI1 (Homo sapiens, UniProt Q01543 1-452); conditions: protein: recombinant; tags: N-terminal GST; dsDNA, one strand shown
# T1 sequence: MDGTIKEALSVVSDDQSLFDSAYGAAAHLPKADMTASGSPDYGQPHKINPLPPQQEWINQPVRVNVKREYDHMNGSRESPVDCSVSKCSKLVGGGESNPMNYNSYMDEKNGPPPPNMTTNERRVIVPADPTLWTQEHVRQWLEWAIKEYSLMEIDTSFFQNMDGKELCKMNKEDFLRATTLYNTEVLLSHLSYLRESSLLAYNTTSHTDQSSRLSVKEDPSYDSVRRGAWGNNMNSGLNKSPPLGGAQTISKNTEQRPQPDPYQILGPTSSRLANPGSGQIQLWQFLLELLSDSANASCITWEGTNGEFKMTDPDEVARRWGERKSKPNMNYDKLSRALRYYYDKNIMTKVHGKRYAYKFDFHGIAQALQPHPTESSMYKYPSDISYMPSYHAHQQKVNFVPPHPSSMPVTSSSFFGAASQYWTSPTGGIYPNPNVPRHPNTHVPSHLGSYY
# How it was run: (§1)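 GST fusions of human transcription factors were expressed in yeast and captured with glutathione beads. Once given DNA barcodes and pooled alongside a tag-only sample, they were incubated for 30 min at room temperature with 200 nmole of a random double-stranded 16-mer DNA library in Tris/NaCl/DTT/glycerol buffer, then washed, crosslinked (0.1% formaldehyde), proximity-ligated, PCR-amplified and sequenced on an Illumina NextSeq500. The binding signal of each hexamer is its read frequency for a factor divided by its frequency for the tag-only sample.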
# [2] = target: T2, ELK1 (Homo sapiens, UniProt P19419 1-428); conditions: protein: recombinant; tags: N-terminal GST; dsDNA, one strand shown
# T2 sequence: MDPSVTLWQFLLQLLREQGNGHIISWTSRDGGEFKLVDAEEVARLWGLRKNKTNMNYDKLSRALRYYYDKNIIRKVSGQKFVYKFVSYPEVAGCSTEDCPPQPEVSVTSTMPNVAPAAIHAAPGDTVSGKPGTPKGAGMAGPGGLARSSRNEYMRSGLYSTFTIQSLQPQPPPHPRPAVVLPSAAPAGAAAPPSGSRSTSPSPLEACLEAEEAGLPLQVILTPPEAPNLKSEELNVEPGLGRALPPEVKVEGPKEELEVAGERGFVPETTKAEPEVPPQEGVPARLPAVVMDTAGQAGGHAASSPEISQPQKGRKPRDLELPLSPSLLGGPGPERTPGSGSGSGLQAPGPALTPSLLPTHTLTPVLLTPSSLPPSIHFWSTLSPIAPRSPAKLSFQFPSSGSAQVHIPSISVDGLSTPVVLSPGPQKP
# How it was run: as §1
# [3] = target: T3, GABPA (Homo sapiens, UniProt Q06546 1-454); conditions: protein: recombinant; tags: N-terminal GST; dsDNA, one strand shown
# T3 sequence: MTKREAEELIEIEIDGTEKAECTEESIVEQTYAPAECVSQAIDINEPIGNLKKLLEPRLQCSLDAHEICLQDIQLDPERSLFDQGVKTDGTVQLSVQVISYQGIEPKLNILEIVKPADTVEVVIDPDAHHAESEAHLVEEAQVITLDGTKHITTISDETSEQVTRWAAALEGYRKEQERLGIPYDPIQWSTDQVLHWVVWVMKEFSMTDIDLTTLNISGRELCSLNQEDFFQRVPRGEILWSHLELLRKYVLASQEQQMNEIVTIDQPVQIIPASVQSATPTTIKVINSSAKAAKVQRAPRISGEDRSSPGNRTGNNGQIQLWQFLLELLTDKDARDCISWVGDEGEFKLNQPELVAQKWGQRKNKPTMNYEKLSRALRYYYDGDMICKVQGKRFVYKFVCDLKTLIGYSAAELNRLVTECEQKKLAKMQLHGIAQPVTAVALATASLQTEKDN
# How it was run: as §1
# [4] = target: T4, ERG (Homo sapiens, UniProt P11308 1-479); conditions: protein: recombinant; tags: N-terminal GST; dsDNA, one strand shown
# T4 sequence: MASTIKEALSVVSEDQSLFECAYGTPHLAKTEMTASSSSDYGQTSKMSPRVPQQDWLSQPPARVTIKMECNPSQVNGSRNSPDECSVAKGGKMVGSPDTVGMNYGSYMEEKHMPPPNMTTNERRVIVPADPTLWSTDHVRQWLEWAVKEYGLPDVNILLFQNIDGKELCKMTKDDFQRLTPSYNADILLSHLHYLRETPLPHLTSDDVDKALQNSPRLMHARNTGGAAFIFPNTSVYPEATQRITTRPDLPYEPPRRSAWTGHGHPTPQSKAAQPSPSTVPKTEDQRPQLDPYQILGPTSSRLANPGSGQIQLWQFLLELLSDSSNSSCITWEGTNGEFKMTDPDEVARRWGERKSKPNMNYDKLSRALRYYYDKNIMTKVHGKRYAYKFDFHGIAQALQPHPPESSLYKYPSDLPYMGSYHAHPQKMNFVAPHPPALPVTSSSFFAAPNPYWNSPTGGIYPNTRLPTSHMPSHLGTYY
# How it was run: as §1
# [5] = target: ELF1 (Homo sapiens, UniProt P32519 1-619); conditions: protein: recombinant; tags: N-terminal GST; dsDNA, one strand shown
# ELF1, sequence (P32519 whole entry): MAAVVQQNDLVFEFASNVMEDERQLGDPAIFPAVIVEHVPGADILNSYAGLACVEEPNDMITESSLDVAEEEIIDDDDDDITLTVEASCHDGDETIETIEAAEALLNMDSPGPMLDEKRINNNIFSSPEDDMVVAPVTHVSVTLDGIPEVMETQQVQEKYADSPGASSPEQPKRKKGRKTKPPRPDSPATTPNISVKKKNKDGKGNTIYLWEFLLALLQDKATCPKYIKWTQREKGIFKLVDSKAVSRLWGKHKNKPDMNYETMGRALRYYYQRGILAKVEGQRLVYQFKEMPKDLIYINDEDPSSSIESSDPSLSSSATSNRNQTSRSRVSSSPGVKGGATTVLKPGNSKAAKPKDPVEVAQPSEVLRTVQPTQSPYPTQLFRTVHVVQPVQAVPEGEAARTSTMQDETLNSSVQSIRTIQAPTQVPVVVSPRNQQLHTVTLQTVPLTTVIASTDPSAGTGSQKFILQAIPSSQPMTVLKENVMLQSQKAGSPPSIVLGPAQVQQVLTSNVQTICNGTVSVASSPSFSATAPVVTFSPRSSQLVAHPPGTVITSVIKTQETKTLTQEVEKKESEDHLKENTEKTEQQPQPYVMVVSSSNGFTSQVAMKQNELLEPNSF
# How it was run: as §1
# [6] = target: T5, EHF (Homo sapiens, UniProt Q9NZC4 1-300); conditions: protein: recombinant; tags: N-terminal GST; dsDNA, one strand shown
# T5 sequence: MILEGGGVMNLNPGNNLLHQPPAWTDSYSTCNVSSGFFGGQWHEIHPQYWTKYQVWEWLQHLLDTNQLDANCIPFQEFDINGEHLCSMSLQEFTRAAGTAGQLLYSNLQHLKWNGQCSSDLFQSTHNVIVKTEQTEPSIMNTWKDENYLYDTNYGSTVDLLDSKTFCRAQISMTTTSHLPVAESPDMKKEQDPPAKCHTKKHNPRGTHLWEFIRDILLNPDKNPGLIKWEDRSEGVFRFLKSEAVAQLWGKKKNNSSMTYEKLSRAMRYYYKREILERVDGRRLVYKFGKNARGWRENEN
# How it was run: as §1
# [7] = target: SPI1 (Homo sapiens, UniProt P17947 1-270); conditions: protein: recombinant; tags: N-terminal GST; dsDNA, one strand shown
# How it was run: as §1
# [8] = target: SPIB (Homo sapiens, UniProt Q01892 1-262); conditions: protein: recombinant; tags: N-terminal GST; dsDNA, one strand shown
# SPIB, sequence (Q01892 whole entry): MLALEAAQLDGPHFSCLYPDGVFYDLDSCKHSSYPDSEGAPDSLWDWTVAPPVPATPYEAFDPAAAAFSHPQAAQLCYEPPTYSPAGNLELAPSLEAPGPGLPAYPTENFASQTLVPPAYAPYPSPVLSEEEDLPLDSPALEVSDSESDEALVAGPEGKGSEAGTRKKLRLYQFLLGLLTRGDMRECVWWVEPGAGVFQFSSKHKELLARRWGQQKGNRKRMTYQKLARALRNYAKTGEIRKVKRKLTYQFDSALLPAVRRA
# How it was run: as §1
# [9] = target: T6, ELK3 (Homo sapiens, UniProt P41970 1-407); conditions: protein: recombinant; tags: N-terminal GST; dsDNA, one strand shown
# T6 sequence: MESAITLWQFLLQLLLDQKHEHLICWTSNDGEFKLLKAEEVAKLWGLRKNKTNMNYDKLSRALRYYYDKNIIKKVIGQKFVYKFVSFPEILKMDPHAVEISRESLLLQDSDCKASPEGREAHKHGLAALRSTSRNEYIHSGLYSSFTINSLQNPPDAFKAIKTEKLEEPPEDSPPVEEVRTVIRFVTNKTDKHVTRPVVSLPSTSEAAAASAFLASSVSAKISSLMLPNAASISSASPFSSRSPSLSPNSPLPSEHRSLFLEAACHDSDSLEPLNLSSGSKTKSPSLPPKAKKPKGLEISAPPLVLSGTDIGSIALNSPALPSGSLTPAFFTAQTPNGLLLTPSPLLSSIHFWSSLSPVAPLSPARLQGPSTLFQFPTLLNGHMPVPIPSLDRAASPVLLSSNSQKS
# How it was run: as §1
# [10] = target: T7, FEV (Homo sapiens, UniProt Q99581 1-238); conditions: protein: recombinant; tags: N-terminal GST; dsDNA, one strand shown
# T7 sequence: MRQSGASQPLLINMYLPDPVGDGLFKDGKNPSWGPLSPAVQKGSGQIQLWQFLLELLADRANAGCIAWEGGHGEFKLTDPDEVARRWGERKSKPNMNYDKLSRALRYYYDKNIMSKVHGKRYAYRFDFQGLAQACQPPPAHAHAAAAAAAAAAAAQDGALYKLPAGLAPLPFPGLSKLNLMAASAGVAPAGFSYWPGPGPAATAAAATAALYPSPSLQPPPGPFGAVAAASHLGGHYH
# How it was run: as §1
# [11] = target: ETV5 (Homo sapiens, UniProt P41161 1-510); conditions: protein: recombinant; tags: N-terminal GST; dsDNA, one strand shown
# ETV5, sequence (P41161 whole entry): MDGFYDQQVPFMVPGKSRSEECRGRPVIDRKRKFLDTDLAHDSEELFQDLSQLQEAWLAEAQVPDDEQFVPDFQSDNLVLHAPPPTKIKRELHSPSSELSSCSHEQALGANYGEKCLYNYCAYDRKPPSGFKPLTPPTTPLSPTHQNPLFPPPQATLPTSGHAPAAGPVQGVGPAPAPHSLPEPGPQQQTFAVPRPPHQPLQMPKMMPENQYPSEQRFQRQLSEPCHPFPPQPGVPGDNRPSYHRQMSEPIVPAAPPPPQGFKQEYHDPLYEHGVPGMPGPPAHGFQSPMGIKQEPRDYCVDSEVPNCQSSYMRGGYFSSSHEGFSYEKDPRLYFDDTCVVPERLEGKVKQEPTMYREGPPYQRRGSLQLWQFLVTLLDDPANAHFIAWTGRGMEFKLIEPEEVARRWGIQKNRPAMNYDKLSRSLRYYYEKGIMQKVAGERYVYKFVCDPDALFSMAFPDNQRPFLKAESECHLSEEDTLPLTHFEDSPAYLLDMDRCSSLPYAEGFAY
# How it was run: as §1
# [12] = target: HSF1 (Homo sapiens, UniProt Q00613 1-529); conditions: protein: recombinant; tags: N-terminal GST; chain copies: 3; dsDNA, one strand shown
# HSF1, sequence (Q00613 whole entry): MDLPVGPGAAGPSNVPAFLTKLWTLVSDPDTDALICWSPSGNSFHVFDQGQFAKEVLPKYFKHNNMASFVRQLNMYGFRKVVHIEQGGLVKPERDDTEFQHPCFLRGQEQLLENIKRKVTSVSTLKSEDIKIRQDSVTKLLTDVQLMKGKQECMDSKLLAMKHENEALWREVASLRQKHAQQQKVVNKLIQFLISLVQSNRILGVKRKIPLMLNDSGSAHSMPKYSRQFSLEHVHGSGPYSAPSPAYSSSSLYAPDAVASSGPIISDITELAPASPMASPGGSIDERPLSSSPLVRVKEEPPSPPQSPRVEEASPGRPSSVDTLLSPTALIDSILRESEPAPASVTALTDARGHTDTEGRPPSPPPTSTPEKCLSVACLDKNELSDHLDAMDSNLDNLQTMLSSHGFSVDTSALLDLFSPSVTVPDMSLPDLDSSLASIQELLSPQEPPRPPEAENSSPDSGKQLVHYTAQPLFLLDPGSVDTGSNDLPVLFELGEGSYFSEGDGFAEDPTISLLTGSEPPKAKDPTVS
# How it was run: as §1
# [13] = target: T8, SPIC (Homo sapiens, UniProt Q8N5J4 1-248); conditions: protein: recombinant; tags: N-terminal GST; dsDNA, one strand shown
# T8 sequence: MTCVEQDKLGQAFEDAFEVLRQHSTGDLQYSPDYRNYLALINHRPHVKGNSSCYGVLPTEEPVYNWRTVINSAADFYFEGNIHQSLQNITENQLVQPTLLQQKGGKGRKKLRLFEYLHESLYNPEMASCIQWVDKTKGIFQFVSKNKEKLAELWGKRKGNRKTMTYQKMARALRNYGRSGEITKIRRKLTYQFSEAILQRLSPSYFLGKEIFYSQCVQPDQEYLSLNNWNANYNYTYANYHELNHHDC
# How it was run: as §1
# [14] = target: ELF4 (Homo sapiens, UniProt Q99607 1-663); conditions: protein: recombinant; tags: N-terminal GST; dsDNA, one strand shown
# ELF4, sequence (Q99607 whole entry): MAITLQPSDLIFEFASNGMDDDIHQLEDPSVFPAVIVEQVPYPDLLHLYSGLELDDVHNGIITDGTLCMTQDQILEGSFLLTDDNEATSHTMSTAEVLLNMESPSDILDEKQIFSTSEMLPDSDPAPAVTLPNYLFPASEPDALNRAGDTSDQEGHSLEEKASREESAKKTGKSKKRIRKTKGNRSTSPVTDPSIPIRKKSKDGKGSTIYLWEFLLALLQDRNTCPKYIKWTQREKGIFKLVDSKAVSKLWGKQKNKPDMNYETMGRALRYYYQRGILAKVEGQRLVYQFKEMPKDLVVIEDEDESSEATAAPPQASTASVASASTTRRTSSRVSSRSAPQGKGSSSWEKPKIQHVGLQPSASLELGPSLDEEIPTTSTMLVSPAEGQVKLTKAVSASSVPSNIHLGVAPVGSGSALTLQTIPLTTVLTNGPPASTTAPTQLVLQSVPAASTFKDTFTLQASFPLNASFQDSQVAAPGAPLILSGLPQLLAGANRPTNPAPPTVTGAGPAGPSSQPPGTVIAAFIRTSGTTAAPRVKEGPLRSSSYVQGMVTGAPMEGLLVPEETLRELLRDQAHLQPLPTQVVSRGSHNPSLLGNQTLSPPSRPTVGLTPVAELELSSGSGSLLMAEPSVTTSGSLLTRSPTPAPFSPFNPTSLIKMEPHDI
# How it was run: as §1
# [15] = target: T9, ELK4 (Homo sapiens, UniProt P28324-2 1-405); conditions: protein: recombinant; tags: N-terminal GST; dsDNA, one strand shown
# T9 sequence: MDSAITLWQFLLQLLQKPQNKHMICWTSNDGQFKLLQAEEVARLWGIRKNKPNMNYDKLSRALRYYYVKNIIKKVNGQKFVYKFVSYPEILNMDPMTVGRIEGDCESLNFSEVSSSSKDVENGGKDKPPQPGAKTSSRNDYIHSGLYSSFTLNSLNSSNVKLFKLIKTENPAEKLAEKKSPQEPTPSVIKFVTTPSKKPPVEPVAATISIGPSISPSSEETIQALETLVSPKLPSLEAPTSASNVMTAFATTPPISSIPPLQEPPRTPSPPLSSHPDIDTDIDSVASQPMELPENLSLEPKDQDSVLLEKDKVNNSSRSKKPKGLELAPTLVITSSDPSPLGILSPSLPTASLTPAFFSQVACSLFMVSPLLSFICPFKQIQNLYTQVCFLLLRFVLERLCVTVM
# How it was run: as §1
# [16] = target: T10, ETV2 (Homo sapiens, UniProt O00321 1-342); conditions: protein: recombinant; tags: N-terminal GST; dsDNA, one strand shown
# T10 sequence: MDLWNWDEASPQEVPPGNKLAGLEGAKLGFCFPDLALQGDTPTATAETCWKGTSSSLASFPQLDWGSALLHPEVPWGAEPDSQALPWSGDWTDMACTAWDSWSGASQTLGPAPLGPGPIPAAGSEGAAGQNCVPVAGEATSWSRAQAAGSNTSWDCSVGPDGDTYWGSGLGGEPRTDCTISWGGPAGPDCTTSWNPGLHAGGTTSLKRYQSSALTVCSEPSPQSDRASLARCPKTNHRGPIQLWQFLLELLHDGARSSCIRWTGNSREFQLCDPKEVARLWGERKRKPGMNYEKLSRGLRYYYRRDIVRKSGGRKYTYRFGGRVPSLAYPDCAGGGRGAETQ
# How it was run: as §1
# [17] = target: T11, ELF3 (Homo sapiens, UniProt P78545 1-371); conditions: protein: recombinant; tags: N-terminal GST; dsDNA, one strand shown
# T11 sequence: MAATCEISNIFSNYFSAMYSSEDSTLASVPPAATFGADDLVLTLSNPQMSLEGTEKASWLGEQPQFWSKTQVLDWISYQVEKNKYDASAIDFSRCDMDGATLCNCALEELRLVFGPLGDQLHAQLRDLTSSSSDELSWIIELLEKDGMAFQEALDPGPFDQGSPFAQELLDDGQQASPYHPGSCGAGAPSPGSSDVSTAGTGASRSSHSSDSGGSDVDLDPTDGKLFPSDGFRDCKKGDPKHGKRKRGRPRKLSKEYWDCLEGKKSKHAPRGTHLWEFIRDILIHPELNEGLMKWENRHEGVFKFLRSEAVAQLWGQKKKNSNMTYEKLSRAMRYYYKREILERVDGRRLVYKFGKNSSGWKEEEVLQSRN
# How it was run: as §1
# [18] = target: CRX (Homo sapiens, UniProt O43186 1-299); conditions: protein: recombinant; tags: N-terminal GST; dsDNA, one strand shown
# CRX, sequence (O43186 whole entry): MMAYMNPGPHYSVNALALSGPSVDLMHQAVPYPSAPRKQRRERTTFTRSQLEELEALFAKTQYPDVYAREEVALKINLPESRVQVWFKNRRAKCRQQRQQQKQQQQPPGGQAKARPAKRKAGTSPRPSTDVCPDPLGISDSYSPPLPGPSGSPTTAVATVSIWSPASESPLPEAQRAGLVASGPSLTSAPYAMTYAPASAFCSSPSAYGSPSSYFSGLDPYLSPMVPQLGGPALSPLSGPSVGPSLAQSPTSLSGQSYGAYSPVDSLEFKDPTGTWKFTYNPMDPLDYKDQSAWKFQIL
# How it was run: as §1
# [19] = target: ETV1 (Homo sapiens, UniProt P50549 1-477); conditions: protein: recombinant; tags: N-terminal GST; dsDNA, one strand shown
# ETV1, sequence (P50549 whole entry): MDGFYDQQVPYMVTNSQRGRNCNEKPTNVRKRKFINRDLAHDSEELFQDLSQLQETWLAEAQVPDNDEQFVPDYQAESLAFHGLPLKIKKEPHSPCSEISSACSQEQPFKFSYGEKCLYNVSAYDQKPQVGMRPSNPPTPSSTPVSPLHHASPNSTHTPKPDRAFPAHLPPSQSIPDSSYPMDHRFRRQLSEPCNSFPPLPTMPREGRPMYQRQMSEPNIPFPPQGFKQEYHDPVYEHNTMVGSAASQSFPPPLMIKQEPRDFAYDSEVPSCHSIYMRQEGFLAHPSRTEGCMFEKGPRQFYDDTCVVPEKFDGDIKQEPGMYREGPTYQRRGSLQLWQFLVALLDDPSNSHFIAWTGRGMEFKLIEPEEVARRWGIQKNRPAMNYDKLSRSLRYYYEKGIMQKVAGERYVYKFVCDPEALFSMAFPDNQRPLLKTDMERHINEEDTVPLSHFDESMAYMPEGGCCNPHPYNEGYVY
# How it was run: as §1
sequence,measurement,setting,value
GCTGCT,binding signal,[1],"1.32 fold enrichment (6-mer frequency, TF over GST control)"
same,binding signal,[2],"1.24 fold enrichment (6-mer frequency, TF over GST control)"
same,binding signal,[3],"1.24 fold enrichment (6-mer frequency, TF over GST control)"
same,binding signal,[4],"1.29 fold enrichment (6-mer frequency, TF over GST control)"
same,binding signal,[5],"1.41 fold enrichment (6-mer frequency, TF over GST control)"
same,binding signal,[6],"1.34 fold enrichment (6-mer frequency, TF over GST control)"
same,binding signal,[7],"1.19 fold enrichment (6-mer frequency, TF over GST control)"
same,binding signal,[8],"1.29 fold enrichment (6-mer frequency, TF over GST control)"
same,binding signal,[9],"1.27 fold enrichment (6-mer frequency, TF over GST control)"
same,binding signal,[10],"1.27 fold enrichment (6-mer frequency, TF over GST control)"
same,binding signal,[11],"1.25 fold enrichment (6-mer frequency, TF over GST control)"
same,binding signal,[12],"1.13 fold enrichment (6-mer frequency, TF over GST control)"
same,binding signal,[13],"1.5 fold enrichment (6-mer frequency, TF over GST control)"
same,binding signal,[14],"1.29 fold enrichment (6-mer frequency, TF over GST control)"
same,binding signal,[15],"1.36 fold enrichment (6-mer frequency, TF over GST control)"
same,binding signal,[16],"1.25 fold enrichment (6-mer frequency, TF over GST control)"
same,binding signal,[17],"1.37 fold enrichment (6-mer frequency, TF over GST control)"
same,binding signal,[18],"1.27 fold enrichment (6-mer frequency, TF over GST control)"
same,binding signal,[19],"1.42 fold enrichment (6-mer frequency, TF over GST control)"

# — publication PMC7862700, “An all-to-all approach to the identification of sequence-specific readers for epigenetic DNA modifications on cytosine”
